PubChem BioAssay (NCATS)
Results filed as inconclusive are left out. The source made the active and inactive calls. The call rests on the fitted dose curve; in most records, active means well fitted curve in the direction sought with a large enough effect; inconclusive means small, poorly fitted or top-dose-only effect, or another doubt; inactive means no such curve, though single readings can be large; an effect the other way counts as inactive or inconclusive.

How the values were obtained:
[1] = qHTS of pediatric cancer cell lines to identify multiple opportunities for drug repurposing: Primary screen for Rh18 cells (AID 1347102); further: nearly all actives have a fitted effect of over 65% in size; further: potency means the concentration at half of the fitted maximal effect
In short: (§1)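 Cells (500-1,000/well) rested 5 h, then received compounds for 48 h; metabolically active cells were measured by CellTiter-Glo luminescence. Final concentrations spanned up to 46 µM (MIPE, 11-point) or 0.59 nM-46 µM (NPC, 8-point) in primary screens, 11-point in follow-ups.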

[2] = qHTS of pediatric cancer cell lines to identify multiple opportunities for drug repurposing: Primary screen for OHS-50 cells (AID 1347103); further: nearly all actives have a fitted effect of over 40% in size; further: potency means the concentration at half of the fitted maximal effect
In short: as §1

[3] = qHTS of pediatric cancer cell lines to identify multiple opportunities for drug repurposing: Primary screen for RD cells (AID 1347104); further: nearly all actives have a fitted effect of over 55% in size; further: potency means the concentration at half of the fitted maximal effect
In short: (§2)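 Quantitative HTS format: each compound titrated (MIPE 11 points from 0.78 nM, NPC 8 points from 0.59 nM) onto cells plated 5 hours earlier. After 48 h at 37 degrees C, CellTiter-Glo luminescence was recorded.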

[4] = qHTS of pediatric cancer cell lines to identify multiple opportunities for drug repurposing: Primary screen for MG 63 (6-TG R) cells (AID 1347105); further: nearly all actives have a fitted effect of over 50% in size; further: potency means the concentration at half of the fitted maximal effect
In short: as §2

[5] = qHTS of pediatric cancer cell lines to identify multiple opportunities for drug repurposing: Primary screen for control Hh wild type fibroblast cells (AID 1347106);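 further: series mostly up to about 46 µM; a drop in luminescence marks cytotoxicity and a rise apparent proliferation; nearly all actives have a fitted effect of over 55% in size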
In short: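 Viability after 48 h compound treatment at 37C, 500-1,000 cells/well, read as ATP luminescence with CellTiter-Glo. Primary screens used 11-point (MIPE, 0.78 nM-46 µM) or 8-point (NPC, 0.59 nM-46 µM) final concentrations; follow-up screens used 11-point dilutions.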

[6] = qHTS of pediatric cancer cell lines to identify multiple opportunities for drug repurposing: Primary screen for Rh30 cells (AID 1347107); further: nearly all actives have a fitted effect of over 75% in size; further: potency means the concentration at half of the fitted maximal effect
In short: as §1

[7] = qHTS of pediatric cancer cell lines to identify multiple opportunities for drug repurposing: Primary screen for Rh41 cells (AID 1347108); further: nearly all actives have a fitted effect of over 70% in size; further: potency means the concentration at half of the fitted maximal effect
In short: as §2

[8] = qHTS of pediatric cancer cell lines to identify multiple opportunities for drug repurposing: Confirmatory screen for NB1643 cells (AID 1347109); conditions: NB1643 neuroblastoma cell viability; further: potency means the concentration at half of the fitted maximal effect; nearly all actives have a fitted effect of over 45% in size
In short: as §1

[9] = qHTS of pediatric cancer cell lines to identify multiple opportunities for drug repurposing: Confirmatory screen for A673 cells (AID 1347110); conditions: A673 Ewing sarcoma cell viability;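 further: potency means the concentration at half of the fitted maximal effect; cells exposed to compound for 48 h before the viability read; nearly all actives have a fitted effect of over 65% in size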
In short: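 Concentration-response curves came straight from titrations: 11 points (0.78 nM to 46 µM) for MIPE and several concentrations (0.59 nM to 46 µM) for NPC in primary, 11 points in follow-up. Readout: ATP luminescence at 48 h.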

[10] = qHTS of pediatric cancer cell lines to identify multiple opportunities for drug repurposing: Confirmatory screen for SK-N-MC cells (AID 1347111); conditions: SK-N-MC cell viability;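 further: potency means the concentration at half of the fitted maximal effect; cells exposed to compound for 48 h before the readout; nearly all actives have a fitted effect of over 70% in size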
In short: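 Seed 500-1,000 cells/well; rest 5 h at 37 degrees C. Pin-transfer compounds, 11-point titration. Incubate 48 h. Add CellTiter-Glo, 15 min RT, read luminescence.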

[11] = qHTS of pediatric cancer cell lines to identify multiple opportunities for drug repurposing: Confirmatory screen for BT-12 cells (AID 1347112); conditions: BT-12 rhabdoid tumor cells, viability; further: potency means the concentration at half of the fitted maximal effect; nearly all actives have a fitted effect of over 55% in size
In short: as §1

[12] = qHTS of pediatric cancer cell lines to identify multiple opportunities for drug repurposing: Confirmatory screen for LAN-5 cells (AID 1347113); conditions: LAN-5 neuroblastoma cell viability; further: potency means the concentration at half of the fitted maximal effect; nearly all actives have a fitted effect of over 65% in size
In short: as §1

[13] = qHTS of pediatric cancer cell lines to identify multiple opportunities for drug repurposing: Confirmatory screen for DAOY cells (AID 1347114); conditions: DAOY medulloblastoma cells viability, cytotoxicity qHTS; further: potency means the concentration at half of the fitted maximal effect; nearly all actives have a fitted effect of over 65% in size
In short: (§3)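 Viability measured as metabolically active cells via CellTiter-Glo luminescence following 48 hours of compound exposure, 11-point dilutions in confirmatory testing. 500-1,000 cells/well plated 5 hours before dosing; controls were DMSO and 2.3 µM bortezomib.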

[14] = qHTS of pediatric cancer cell lines to identify multiple opportunities for drug repurposing: Confirmatory screen for NB-EBc1 cells (AID 1347115); conditions: NB-EBc1 neuroblastoma cells, viability (cytotoxicity);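 further: potency means the concentration at half of the fitted maximal effect; cells exposed to compound for 48 h before the viability read; nearly all actives have a fitted effect of over 45% in size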
In short: as §1

[15] = qHTS of pediatric cancer cell lines to identify multiple opportunities for drug repurposing: Confirmatory screen for SJ-GBM2 cells (AID 1347116); conditions: SJ-GBM2 glioblastoma cells, viability; further: potency means the concentration at half of the fitted maximal effect; nearly all actives have a fitted effect of over 60% in size
In short: as §3

[16] = qHTS of pediatric cancer cell lines to identify multiple opportunities for drug repurposing: Confirmatory screen for BT-37 cells (AID 1347117); conditions: BT-37 pediatric cancer cells, viability; further: potency means the concentration at half of the fitted maximal effect; nearly all actives have a fitted effect of over 55% in size
In short: as §1

[17] = qHTS of pediatric cancer cell lines to identify multiple opportunities for drug repurposing: Confirmatory screen for TC32 cells (AID 1347118); conditions: TC32 Ewing sarcoma cells viability qHTS
In short: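 TC32 cells, 500-1,000/well in growth medium, compound-treated 48 h at 37 °C; viability from CellTiter-Glo luminescence. Primary screen: MIPE 11-point (0.78 nM–46 µM final), NPC 8-point (0.59 nM–46 µM final); confirmatory at 11-point dilutions.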

[18] = qHTS of pediatric cancer cell lines to identify multiple opportunities for drug repurposing: Confirmatory screen for MG 63 (6-TG R) cells (AID 1347119); conditions: MG-63 (6-TG resistant) osteosarcoma viability
In short: as §1

[19] = qHTS of pediatric cancer cell lines to identify multiple opportunities for drug repurposing: Confirmatory screen for control Hh wild type fibroblast cells (AID 1347121); conditions: viability qHTS; further: potency means the concentration at half of the fitted maximal effect; nearly all actives have a fitted effect of over 70% in size
In short: as §1

[20] = qHTS of pediatric cancer cell lines to identify multiple opportunities for drug repurposing: Confirmatory screen for U-2 OS cells (AID 1347122); conditions: U-2 OS osteosarcoma cell viability
In short: as §1

## CCCSP(=O)(OCC)SCCC
[1]
  Potency: inactive
[2]
  Potency: inactive
[3]
  Potency: inactive
[4]
  Potency: inactive
[5]
  outcome: inactive
[6]
  Potency: inactive
[7]
  Potency: inactive

## C[CH2][Hg][S]c1ccccc1C(=O)O
[1]
  Potency: 4.73 µM (active)
[2]
  Potency: 3.89 µM (active)
[3]
  Potency: 4.73 µM (active)
[4]
  Potency: 2.66 µM (active)
[5]
  outcome: inactive
[6]
  Potency: 2.66 µM (active)
[7]
  Potency: 2.37 µM (active)
[8]
  Potency: 2.93 µM (active)
[9]
  Potency: 7.37 µM (active)
[10]
  Potency: 2.93 µM (active)
[11]
  Potency: 6.57 µM (active)
[12]
  Potency: 4.65 µM (active)
[13]
  Potency: 3.29 µM (active)
[14]
  Potency: 7.37 µM (active)
[15]
  Potency: 7.37 µM (active)
[16]
  Potency: 8.27 µM (active)
[17]
  Potency: 2.93 µM (active)
[18]
  Potency: 5.22 µM (active)
[19]
  Potency: 16.5 µM (active)
[20]
  Potency: 8.27 µM (active)
